Screen size: about 340,000 compounds; about 2,100 (0.62%) were called active.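 Rule for the calls: active = first-screen hits whose inhibition reached a set limit at any dose in the follow-up dose series; inconclusive = inhibition above the set first-screen limit but never retested; inactive = the rest.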 Only a sample is shown. Results with a measured potency or affinity are listed apart.
Each compound was assayed against Rac GTPase-activating protein 1 (Homo sapiens) (UniProt Q9H0H5) (assay: MgcRacGAP GTPase-activating activity inhibitors, confirmation, biochemical, ADP Hunter fluorescence, primary and confirmatory (AID 624330;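 note: fluorescence reports GDP produced by GAP-driven GTP hydrolysis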)). Conditions: MgcRacGAP-stimulated Rac1 GTP hydrolysis, at 30 µM, stronger effect = higher value, GST-tagged Rac1 F28L mutant substrate.
Rac GTPase-activating protein 1 (Homo sapiens), sequence (Q9H0H5 whole entry, looked up): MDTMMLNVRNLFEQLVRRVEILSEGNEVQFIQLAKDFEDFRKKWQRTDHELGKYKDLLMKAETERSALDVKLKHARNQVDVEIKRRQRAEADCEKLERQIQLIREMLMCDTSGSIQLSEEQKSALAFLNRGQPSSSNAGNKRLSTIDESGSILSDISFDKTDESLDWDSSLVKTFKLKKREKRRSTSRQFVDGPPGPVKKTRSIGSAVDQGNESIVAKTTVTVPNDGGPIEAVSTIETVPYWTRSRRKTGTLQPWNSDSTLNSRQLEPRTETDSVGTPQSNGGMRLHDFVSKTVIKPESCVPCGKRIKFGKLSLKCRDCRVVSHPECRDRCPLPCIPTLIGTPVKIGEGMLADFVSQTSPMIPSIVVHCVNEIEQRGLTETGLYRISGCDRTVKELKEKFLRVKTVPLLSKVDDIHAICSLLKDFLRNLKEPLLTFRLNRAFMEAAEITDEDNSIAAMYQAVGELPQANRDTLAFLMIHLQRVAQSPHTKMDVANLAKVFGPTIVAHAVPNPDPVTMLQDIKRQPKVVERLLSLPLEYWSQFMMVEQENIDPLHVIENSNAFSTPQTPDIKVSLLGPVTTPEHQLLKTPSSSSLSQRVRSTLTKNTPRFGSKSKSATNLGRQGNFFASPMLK

inhibition, inactive:
CCn1cc(C(=O)NC2CCCCC2)c(=O)c2ccc(C)nc21 6.08%
CCOc1ccccc1OCCCCOc1ccccc1F 8.35%
CCOc1ccccc1C(=O)N[C@H](C(=O)NNC(=O)c1cccs1)C(C)C 2.5%
Cc1ccc(C)c(SCC(=O)NC(=O)NCc2ccccc2)c1 6.96%
Cc1ccc(NC(=O)N2CCCC2C(=O)Nc2ccc(-n3cnnn3)c(C)c2)cc1 (stereo unspecified) -9.47%
CN1CCCN(C2C3CC4CC(C3)CC2C4)CC1 (stereo unspecified) 14.8%
CS(=O)(=O)N1CCN(C(=O)NC23CC4CC(CC(C4)C2)C3)CC1 -2.26%
C/C(=N/OCC(=O)Nc1ccc(C)cc1C)c1cccs1 17%
Nc1c([N+](=O)[O-])c(=O)oc2ccccc12 3.99%
O=c1cc(-c2ccccc2[N+](=O)[O-])oc2ccccc12 4.61%
CN(C)S(=O)(=O)c1cccc(C(=O)c2nccn2C)c1 2.41%
Cc1ccc(C(=O)Nc2ncc(C)s2)s1 3.92%
Cc1ccsc1C=Nc1ccc(O)cc1 18.4%
Cc1ccc(-c2nc(C=Nc3ccc(O)cc3)c(O)o2)cc1 19%
COc1ccccc1NS(=O)(=O)c1cc(NC(=O)c2ccc(Cl)nc2)ccc1N1CCCC1 9.85%
CCn1nc(C)c(NC(=O)CSc2nnc(-c3ccco3)n2C)c1C 5.76%
Cc1nn(CCCC(=O)Nc2cnn(Cc3ccc(F)cc3)c2)c(C)c1[N+](=O)[O-] -3.65%
COc1cccc(C(=O)N2CCCC(Nc3ccc(C)c(C)c3)C2)c1 (stereo unspecified) 16.7%
Cc1ccc(NC2CCCN(C(=O)c3ccc(C)c(N4CCNC4=O)c3)C2)cc1C (stereo unspecified) 15.1%
Cc1ccc(C(=O)N2CCCC(Nc3cccc(F)c3)C2)cc1N1CCNC1=O (stereo unspecified) 7.34%
CC(C)c1ccc(NC2CCCN(C(=O)c3cccc(N4CCNC4=O)c3)C2)cc1 (stereo unspecified) 9.26%
COc1cc(OC)cc(C(=O)N2CCCC(Nc3ccc(F)cc3)C2)c1 (stereo unspecified) 3.07%
O=C(c1cccc(N2CCNC2=O)c1)N1CCCC(Nc2cccc(F)c2)C1 (stereo unspecified) -0.6%
CC(C)CNc1nc(N)c([N+](=O)[O-])c(NC2CCCCC2)n1 9.84%
CCc1nn2c(=O)cc(CSCC(=O)Nc3ccccc3Cl)nc2s1 10.2%
Cc1ccc(CN2CCN(Cc3ccc(OC(C)C)cc3)CC2CCO)o1 (stereo unspecified) 8.44%
Cc1cccnc1NC(=O)CCCNC(=O)c1ccc(Cl)cc1 5.51%
Oc1cccc(CCc2ccccn2)c1 -0.46%
Nc1ccc(CCc2ccccn2)cc1 -1.15%
COCCNC(=O)COc1cccc(Oc2ccccc2)c1 12.7%
O=C(COc1ccc(Cl)cc1)OCC(=O)N1CCCC1 8.63%
COc1ccc(OCC(=O)OCC(=O)NCc2ccco2)cc1 5.26%
O=C(COC(=O)COc1ccccc1)NCc1ccco1 5.42%
COCCNC(=O)COc1ccc(Oc2ccccc2)cc1 8.68%
O=C(COc1ccc(Cl)cc1)OCC(=O)N1CCCCCC1 11.4%
Cc1ccc(CNC(=O)C2CCC(CNS(=O)(=O)c3cccs3)CC2)cc1 (stereo unspecified) 5.1%
Cc1cccc(NC(=O)CNC(=O)c2ccc(-n3cncn3)c([N+](=O)[O-])c2)c1C 0.04%
Cc1cc(OC(C)C(=O)NCc2cccnc2)c2c(C)cc(=O)oc2c1 (stereo unspecified) 3.28%
CC(NS(=O)(=O)c1ccc2c(c1)C(C)(C)C(=O)N2C)c1ccccc1 (stereo unspecified) 3.16%
N/C(=N\c1nc2c(c(=O)[nH]1)CCC2)Nc1ccccc1C(F)(F)F -0.36%
Cn1c(=O)[nH]c(=O)c2c1nc(Br)n2Cc1ccc(Cl)cc1 8.01%
CSc1nc2c(c(=O)[nH]c(=O)n2C)n1Cc1ccc(Cl)cc1 11.4%
O=C(O)CCC(=O)Nc1cccc(-c2nc3ccccc3o2)c1 -9.77%
CCN(CC)S(=O)(=O)c1ccc2c(c1)c(=O)c(C(=O)N1CCN(c3ccccc3)CC1)cn2C 1.44%
CN(C)CCCN1c2ccccc2Sc2ccc3ccccc3c21 15.1%
CCN(CC)CCN1c2ccccc2Sc2ccc3ccccc3c21 10.6%
COc1cc(C(C)=O)ccc1OCC(O)CNCC1(N2CCCCC2)CCCCC1 (stereo unspecified) 27.1%
OC(CNCC1(N2CCCCC2)CCCCC1)COc1ccc(Cl)cc1Cl (stereo unspecified) 17.6%
O=C(NCC1CCCO1)c1cc(C(=O)C2CCCCC2)c[nH]1 (stereo unspecified) 4.74%
CCCCCOC(=O)CSc1nc2c(c(=O)[nH]c(=O)n2C)n1Cc1ccc(Cl)cc1 1.35%
O=C(CSc1ccc(-c2ccco2)nn1)Nc1ccc(F)cc1F 9.4%
COc1ccc(/C=C/C(=O)CCC(=O)O)cc1 2.46%
CN1C(=O)NC(c2ccc(O)cc2)C2=C1CN(c1ccccc1)C2=O (stereo unspecified) 10.4%
Cc1ccc(N2CC3=C(C2=O)C(c2ccccc2)NC(=O)N3C)cc1 (stereo unspecified) 6.8%
CSc1ccccc1NC(=S)Nc1cc(C)cc(C)c1 9.21%
COc1ccc(S(=O)(=O)N2CCOCC2)cc1NC(=O)Cc1ccccc1Cl 5.39%
CCN(CC)c1ccc(NC(=O)c2cncc(Br)c2)cc1 30.6%
CCN(CC)c1ccc(CNc2ccc(Br)cn2)cc1 4.81%
CCc1ccc(C(=O)OCC(=O)Nc2cccc(S(=O)(=O)NC3=NCCCCC3)c2)cc1 5.3%
O=S(=O)(NC1=NCCCCC1)c1ccc2ccccc2c1 2.56%
Nc1nc2cc(S(=O)(=O)NC3=NCCCCC3)ccc2s1 38.9%
O=S(=O)(Nc1nc2c(s1)CCCC2)c1ccc2ccccc2c1 8.29%
Cc1ccc(-c2cc(C(=O)N3CCCC3)c3ccccc3n2)s1 3.87%
CCCCn1c(N)c(N(CCOC)C(=O)CSc2ccc([N+](=O)[O-])cc2)c(=O)[nH]c1=O 9.47%
CC1CC1C(=O)OCC(=O)NNC(=O)c1ccc([N+](=O)[O-])cc1 (stereo unspecified) 2.78%
Cc1ccc(-c2cc(C(=O)N/N=C/c3c(C)nn(-c4ccccc4)c3C)n[nH]2)s1 3.04%
CC(C)NC(=O)N(C)C[C@H]1Oc2ccc(NS(=O)(=O)c3cn(C)cn3)cc2C(=O)N([C@H](C)CO)C[C@@H]1C 12.3%
Cc1cc(Br)ccc1NCc1ccccn1 23.4%
O=C(CN1CCN(S(=O)(=O)c2ccc(Br)cc2)CC1)Nc1ccc(F)cc1F 7.71%
CC1(C)CNc2cc([N+](=O)[O-])ccc2S1 9.53%
CC1(C)CC(=S)Nc2ccccc2S1 2.74%
CSc1ncccc1C(=O)NC1CCCc2c1cnn2-c1ccc(C)c(C)c1 (stereo unspecified) 3.32%
CCOc1cc(/C=N/N=C/c2ccc(O)c(OCC)c2)ccc1O 9.66%
CCOc1cc(/C=N/n2c(C)nc3sc(C)c(C)c3c2=O)ccc1O 10%
CCOc1cc(C=NN2CCCCCC2)ccc1O 30.4%
CCOc1cc(/C=N/n2cnnc2)cc(Br)c1O 14.1%
CN(C)c1nc(C(=O)O)nc(N2CCOCC2)n1 7.25%
CN(C(=O)c1ccc(NC(=O)Cc2ccc(NC(=O)C3CCCN(C(=O)C4CCCCC4)C3)cc2)cc1)C1CCCC1 (stereo unspecified) 9%
O=C(Nc1cccc(NS(=O)(=O)c2ccc(S(=O)(=O)NC3CC3)cc2)c1)c1ccccn1 11.8%
NC(=O)CSc1nnc(NC(=O)c2cccc(S(=O)(=O)N3CCCCC3)c2)s1 7.47%
Cc1c(Cl)cccc1NC(=S)NC1CCCC1 8.99%
Nc1nc(-c2cccs2)cs1 18.1%
CN(C(=O)c1ccco1)c1nc(-c2ccccc2)cs1 8.31%
c1ccc(-c2nc(-c3cccnc3)cs2)cc1 7.12%
CN(c1nc(-c2ccccc2)cs1)C1CCS(=O)(=O)C1 (stereo unspecified) 8.88%
CN(C(=O)c1cccnc1)c1nc(-c2ccccc2)cs1 0.25%
Oc1ccc(Nc2nc(-c3cccs3)cs2)cc1 19.4%
c1csc(-c2csc(-c3cccs3)n2)c1 7.41%
Cc1cc(O)ccc1Nc1nc(-c2cccnc2)cs1 28.4%
COc1cc(OC)c(C(=O)NCCCn2ccnc2)cc1OC 3.26%
O=C(Nc1cccnc1)c1ccco1 -3.68%
CC(=O)N(C)c1ccc(NC(=O)Cc2cccs2)cc1 -7.79%
COC(=O)Cn1c2c(c3cc(C)ccc31)CCCC2NC(C)c1ccccc1 (stereo unspecified) 12.5%
CCOc1ccc2nc(N3C(=O)C(O)=C(C(=O)c4ccco4)C3c3ccco3)sc2c1 (stereo unspecified) 10.3%
Cc1ccc2nc(N3C(=O)C(O)=C(C(=O)c4ccc(C)o4)C3c3ccco3)sc2c1 (stereo unspecified) 14.4%
CCN1CCN(C(c2cccnc2)c2c(NC(=O)c3ccco3)sc(C)c2C)CC1 (stereo unspecified) 3.07%
O=[N+]([O-])c1ccc(O)c(CNCc2ccccc2)c1 5.59%
Oc1c(C=Nc2ccccc2)sc2ccccc12 6.75%
Oc1ccc(N=Cc2ccc(OCc3ccccc3)cc2)cc1 9.78%
Oc1ccc(C=NC2CCCCC2)cc1 -1.9%
CC1CCCC(C)N1/N=C/c1ccc(O)cc1 (stereo unspecified) 21.4%

Reference: PubChem BioAssay AID624330 (Southern Research Specialized Biocontainment Screening …, 2012)
